Structures can show the parent of a compound that is named as a salt.
System: HL-1
Assay: relative cell viability (CellTiter-Glo) vs DMSO control (% of DMSO control); higher = more viable cells
Outline: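 Compounds at 40, 200, 1000 or 5000 nM in 0.01% DMSO were added to HL-1 mouse atrial cardiomyocytes plated at 1000 cells per well in 384-well plates. The next day, cells were exposed to 1% O2 for 48 h and then reoxygenated for 24 h, or left in normoxia for the same time. Viability was read with CellTiter-Glo luminescence and normalised to vehicle-treated controls.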

[1] = oxygen condition: hypoxia 48 h (1% O2) + reoxygenation 24 h, 40 nM
[2] = oxygen condition: hypoxia 48 h (1% O2) + reoxygenation 24 h, 200 nM
[3] = oxygen condition: hypoxia 48 h (1% O2) + reoxygenation 24 h, 1000 nM
[4] = oxygen condition: hypoxia 48 h (1% O2) + reoxygenation 24 h, 5000 nM
[5] = oxygen condition: normoxia 72 h, 40 nM
[6] = oxygen condition: normoxia 72 h, 200 nM
[7] = oxygen condition: normoxia 72 h, 1000 nM
[8] = oxygen condition: normoxia 72 h, 5000 nM

Compound: CC(C)NCC(O)c1ccc(NS(C)(=O)=O)cc1 (stereo not drawn) [Sotalol]
- relative cell viability [1]: 100
- relative cell viability [2]: 98.9
- relative cell viability [3]: 93
- relative cell viability [4]: 99.8
- relative cell viability [5]: 96.9
- relative cell viability [6]: 94.1
- relative cell viability [7]: 98.4
- relative cell viability [8]: 104

Compound: N=C(N)NC(=N)NCCc1ccccc1 [Phenformin hydrochloride]
- relative cell viability [1]: 101
- relative cell viability [2]: 95.3
- relative cell viability [3]: 99.6
- relative cell viability [4]: 74.1
- relative cell viability [5]: 101
- relative cell viability [6]: 103
- relative cell viability [7]: 104
- relative cell viability [8]: 71.8

Compound: Cc1cc(C2CCCCC2)n(O)c(=O)c1 [Ciclopirox]
- relative cell viability [1]: 95.4
- relative cell viability [2]: 92.3
- relative cell viability [3]: 80.4
- relative cell viability [4]: 5.32
- relative cell viability [5]: 87.8
- relative cell viability [6]: 69.4
- relative cell viability [7]: 20
- relative cell viability [8]: 2.16

Compound: CC1(C)S[C@@H]2[C@H](NC(=O)[C@H](NC(=O)N3CCNC3=O)c3ccccc3)C(=O)N2[C@H]1C(=O)O [Azlocillin sodium salt]
- relative cell viability [1]: 102
- relative cell viability [2]: 102
- relative cell viability [3]: 106
- relative cell viability [4]: 110
- relative cell viability [5]: 101
- relative cell viability [6]: 104
- relative cell viability [7]: 112
- relative cell viability [8]: 116

Compound: CCCNC(C)C(=O)Nc1ccccc1C (stereo not drawn) [Prilocaine]
- relative cell viability [1]: 96.7
- relative cell viability [2]: 101
- relative cell viability [3]: 105
- relative cell viability [4]: 104
- relative cell viability [5]: 92.2
- relative cell viability [6]: 92.1
- relative cell viability [7]: 92.3
- relative cell viability [8]: 97.4

Compound: COc1cc2nc(N3CCN(C(=O)C4COc5ccccc5O4)CC3)nc(N)c2cc1OC (stereo not drawn) [Doxazosin mesylate]
- relative cell viability [1]: 104
- relative cell viability [2]: 107
- relative cell viability [3]: 108
- relative cell viability [4]: 106
- relative cell viability [5]: 105
- relative cell viability [6]: 102
- relative cell viability [7]: 103
- relative cell viability [8]: 114

Compound: C[C@]12CC[C@H](O)CC1=CC[C@@H]1[C@@H]2CC[C@]2(C)C(c3cccnc3)=CC[C@@H]12 [Abiraterone]
- relative cell viability [1]: 74.6
- relative cell viability [2]: 72.2
- relative cell viability [3]: 86.7
- relative cell viability [4]: 116
- relative cell viability [5]: 61.2
- relative cell viability [6]: 67.9
- relative cell viability [7]: 78.7
- relative cell viability [8]: 112

Compound: C=C[C@]1(C)C[C@@H](OC(=O)CS[C@@H]2C[C@H]3CC[C@@H](C2)N3C)[C@]2(C)[C@H](C)CC[C@]3(CCC(=O)[C@H]32)[C@@H](C)[C@@H]1O [Retapamulin]
- relative cell viability [1]: 104
- relative cell viability [2]: 104
- relative cell viability [3]: 105
- relative cell viability [4]: 108
- relative cell viability [5]: 98.3
- relative cell viability [6]: 97.1
- relative cell viability [7]: 89.2
- relative cell viability [8]: 81.7

Compound: CN(Cc1cnc2nc(N)nc(N)c2n1)c1ccc(C(=O)N[C@@H](CCC(=O)O)C(=O)O)cc1 [Abitrexate]
- relative cell viability [1]: 75.8
- relative cell viability [2]: 51.7
- relative cell viability [3]: 42.5
- relative cell viability [4]: 42
- relative cell viability [5]: 58.2
- relative cell viability [6]: 52.2
- relative cell viability [7]: 41.8
- relative cell viability [8]: 43.9

Compound: CNS(=O)(=O)Cc1ccc2[nH]cc(CCN(C)C)c2c1 [Sumatriptan succinate]
- relative cell viability [1]: 107
- relative cell viability [2]: 109
- relative cell viability [3]: 100
- relative cell viability [4]: 110
- relative cell viability [5]: 102
- relative cell viability [6]: 100
- relative cell viability [7]: 108
- relative cell viability [8]: 104

Compound: COc1cc2c(cc1OC)C(=O)C(CC1CCN(Cc3ccccc3)CC1)C2 (stereo not drawn) [Donepezil HCl]
- relative cell viability [1]: 106
- relative cell viability [2]: 106
- relative cell viability [3]: 110
- relative cell viability [4]: 106
- relative cell viability [5]: 95.9
- relative cell viability [6]: 102
- relative cell viability [7]: 103
- relative cell viability [8]: 107

Compound: Nc1nc2[nH]cc(CCc3ccc(C(=O)N[C@@H](CCC(=O)O)C(=O)O)cc3)c2c(=O)[nH]1 [Pemetrexed]
- relative cell viability [1]: 116
- relative cell viability [2]: 104
- relative cell viability [3]: 85.8
- relative cell viability [4]: 74.8
- relative cell viability [5]: 104
- relative cell viability [6]: 95.5
- relative cell viability [7]: 90.8
- relative cell viability [8]: 69.6

Compound: CCN[C@H]1CN(CCCOC)S(=O)(=O)c2sc(S(N)(=O)=O)cc21 [Brinzolamide]
- relative cell viability [1]: 101
- relative cell viability [2]: 84.5
- relative cell viability [3]: 62.4
- relative cell viability [4]: 3.36
- relative cell viability [5]: 98.2
- relative cell viability [6]: 81.9
- relative cell viability [7]: 57.5
- relative cell viability [8]: 3.09

Compound: CC1=C(/C=C/C(C)=C/C=C/C(C)=C/C=C/C=C(C)/C=C/C=C(C)/C=C/C2=C(C)CCCC2(C)C)C(C)(C)CCC1 [Beta Carotene]
- relative cell viability [1]: 96.9
- relative cell viability [2]: 95.3
- relative cell viability [3]: 99.9
- relative cell viability [4]: 104
- relative cell viability [5]: 104
- relative cell viability [6]: 92.9
- relative cell viability [7]: 104
- relative cell viability [8]: 104

Compound: CN(C)CCc1c[nH]c2ccc(C[C@H]3COC(=O)N3)cc12 [Zolmitriptan]
- relative cell viability [1]: 105
- relative cell viability [2]: 104
- relative cell viability [3]: 104
- relative cell viability [4]: 110
- relative cell viability [5]: 108
- relative cell viability [6]: 104
- relative cell viability [7]: 102
- relative cell viability [8]: 102

Compound: CC(=O)Oc1cc2c(s1)CCN(C(C(=O)C1CC1)c1ccccc1F)C2 (stereo not drawn) [Prasugrel]
- relative cell viability [1]: 115
- relative cell viability [2]: 104
- relative cell viability [3]: 106
- relative cell viability [4]: 110
- relative cell viability [5]: 106
- relative cell viability [6]: 105
- relative cell viability [7]: 122
- relative cell viability [8]: 120

Compound: C#CCN[C@@H]1CCc2ccccc21 [Rasagiline mesylate]
- relative cell viability [1]: 94.8
- relative cell viability [2]: 96.7
- relative cell viability [3]: 98.2
- relative cell viability [4]: 102
- relative cell viability [5]: 93.3
- relative cell viability [6]: 92.9
- relative cell viability [7]: 99.4
- relative cell viability [8]: 108

Compound: C=C1/C(=C\C=C2/CCC[C@]3(C)[C@@H]([C@H](C)/C=C/[C@H](C)C(C)C)CC[C@@H]23)C[C@@H](O)C[C@@H]1O [Doxercalciferol]
- relative cell viability [1]: 89.5
- relative cell viability [2]: 88
- relative cell viability [3]: 93.7
- relative cell viability [4]: 88.7
- relative cell viability [5]: 106
- relative cell viability [6]: 99
- relative cell viability [7]: 103
- relative cell viability [8]: 52.4

Compound: Oc1cc(O)c(Cl)cn1 [Gimeracil]
- relative cell viability [1]: 99.3
- relative cell viability [2]: 101
- relative cell viability [3]: 100
- relative cell viability [4]: 104
- relative cell viability [5]: 97.8
- relative cell viability [6]: 101
- relative cell viability [7]: 101
- relative cell viability [8]: 105

Compound: Clc1ccc(C(c2ccccc2Cl)C(Cl)Cl)cc1 (stereo not drawn) [Mitotane]
- relative cell viability [1]: 108
- relative cell viability [2]: 105
- relative cell viability [3]: 107
- relative cell viability [4]: 102
- relative cell viability [5]: 104
- relative cell viability [6]: 110
- relative cell viability [7]: 106
- relative cell viability [8]: 121

Compound: CC1CNc2c(cccc2S(=O)(=O)N[C@@H](CCCNC(=N)N)C(=O)N2CC[C@@H](C)C[C@@H]2C(=O)O)C1 (stereo partly drawn) [Argatroban]
- relative cell viability [1]: 97.7
- relative cell viability [2]: 97.5
- relative cell viability [3]: 94.6
- relative cell viability [4]: 106
- relative cell viability [5]: 97.3
- relative cell viability [6]: 95.6
- relative cell viability [7]: 97.6
- relative cell viability [8]: 106
